Shown are actives, neighbours in structure and some others; about 3% of the full set was active somewhere.
MITF TRPM1 inh: inhibitors of MITF-dependent TRPM1 promoter reporter, primary screen, cell-based, SK-MEL-5, single point, luciferase. SK-MEL-5 TRPM1 promoter luciferase, 24 h. inhibition, % at 12.5 µM. 330,000 tested, 0.83% active. AID 488899, 2010;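 active = mean inhibition across replicates of 60% or more, whatever share of single replicates reaches that level; inconclusive = some that reach 60%, reason not given; inactive = mean inhibition across replicates below 60%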
ABHD5 PLIN5 PPI: ABHD5-PLIN5 interaction inhibitors, primary screen, cell lysate, split luciferase complementation, luminescence. Split G. princeps luciferase complementation, 4 h. inhibition, % at 4 µM. 360,000 tested, 0.78% active;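 active = inhibition above the mean inhibition across every tested compound plus 3 SD, cut at about 22% in these data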;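 note: 0% = DMSO only wells and the 100% control is not disclosed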
Target sequence (Q00G26 whole entry, looked up): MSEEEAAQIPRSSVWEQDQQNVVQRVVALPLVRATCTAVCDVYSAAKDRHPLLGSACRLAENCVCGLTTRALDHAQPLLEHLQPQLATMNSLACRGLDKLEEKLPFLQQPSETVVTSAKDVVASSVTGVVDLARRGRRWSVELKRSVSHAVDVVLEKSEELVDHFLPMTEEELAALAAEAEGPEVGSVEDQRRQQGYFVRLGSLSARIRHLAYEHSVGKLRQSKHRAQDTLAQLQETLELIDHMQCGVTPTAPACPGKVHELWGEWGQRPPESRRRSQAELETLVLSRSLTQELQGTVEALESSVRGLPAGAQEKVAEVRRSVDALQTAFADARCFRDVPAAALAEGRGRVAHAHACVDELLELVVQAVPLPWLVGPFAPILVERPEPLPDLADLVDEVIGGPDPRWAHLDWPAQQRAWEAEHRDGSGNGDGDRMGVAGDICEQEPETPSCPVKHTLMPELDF
Target sequence (Q8WTS1 whole entry, looked up): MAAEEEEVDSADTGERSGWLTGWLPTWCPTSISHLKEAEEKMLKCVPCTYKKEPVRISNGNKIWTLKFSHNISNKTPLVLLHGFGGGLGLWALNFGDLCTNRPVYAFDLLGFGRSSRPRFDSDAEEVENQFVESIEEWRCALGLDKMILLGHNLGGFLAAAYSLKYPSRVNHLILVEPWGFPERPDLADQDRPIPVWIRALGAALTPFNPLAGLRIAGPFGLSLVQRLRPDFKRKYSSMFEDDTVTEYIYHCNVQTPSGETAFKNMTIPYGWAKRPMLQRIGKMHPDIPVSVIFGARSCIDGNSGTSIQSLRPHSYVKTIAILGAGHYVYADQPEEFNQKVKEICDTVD
Peg3 promoter: Peg3 promoter-driven luciferase inhibitors, primary screen, cell-based, HeLa, luciferase luminescence; HeLa PEG-Prom luciferase reporter, overnight; inhibition, % at 20 µM; 360,000 tested, 1.7% active; AID 588405, 2011;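 active = inhibition of at least 50% at 20 µM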
CF NFkB block: inhibitors of PAF-induced NF-kB signaling, primary screen, cell-based, GFP fluorescence, uHTS | KKLEB NF-kB-GFP reporter, GFP fluorescence overnight | inhibition, % at 5 µM | 360,000 tested, 0.86% active | AID 588850, 2011;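 active = at least 50% inhibition at 5 µM, scaled per plate between neutral and stimulator controls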;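 note: PAF is a Pseudomonas aeruginosa culture filtrate used as stimulus; plate controls were PAF-stimulated DMSO wells for no effect and unstimulated DMSO wells for full effect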
KKLEB tox: cytotoxicity in KKLEB CF airway cells, primary screen, cytotoxicity control for CF NF-kB inhibitor project, cell-based, uHTS, fluorescence assay plates; 360,000 tested, 0.36% active; KKLEB CF airway cells viability, ATPlite luminescence, overnight; active compounds read low; cells stimulated with P. aeruginosa culture filtrate; activity change (cytotoxicity), % at 5 µM; AID 602141, 2011;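 active = corrected activity change at or below -50% at 5 µM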
HIF-2a inh: HIF-2a reporter inhibitors, primary screen, luminescence, 786-0 RCC cells | 360,000 tested, 0.72% active | inhibition, % at 18.8 µM | 786-0 RCC cells HIF-2a reporter, luciferase luminescence, overnight;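 active = inhibition of the luminescence signal of 40% or more relative to plate controls, in a single-dose primary screen at 18.75 µM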
* hit, by the source's call; ? = inconclusive; / = no result shown.

SMILES	MITF TRPM1 inh	ABHD5 PLIN5 PPI	Peg3 promoter	CF NFkB block	KKLEB tox	HIF-2a inh
CC(C)C[C@H]1CN(CCCC[C@H]2CNC(=O)C(=O)N2CCc2ccc(O)cc2)C(=O)C(=O)N1CCc1ccc(O)cc1	/	-3.9	/	/	/	0.1
Cc1ccc(C(C(=O)NCCc2ccccc2)N(C(=O)c2csnn2)C2CC2)cc1 (stereo unspecified)	-1.9	-4.7	2.4	-11.8	1.5	14.2
O=C(Nc1ccccc1Cl)C1CC(=O)N(Cc2ccco2)C1 (stereo unspecified)	-4.4	2.1	0.9	9.1	-9.9	4.8
O=C(COC(=O)/C=C/c1ccc(Cl)c(Cl)c1)NC1CCCC1	-1.2	0.3	13.5	-35.3	-5.1	6.0
CCCCCCCCNC(C)C(O)c1ccc(SC(C)C)cc1 (stereo unspecified)	82.9*	-22.9	103.9*	5.0	-29.4	22.1
O=C(Nc1ccc(O)c2c(=O)cc(-c3cccc(Cl)c3)oc12)c1ccccc1Cl	20.5	-1.4	-12.0	-4.1	-16.7	-4.7
CC1CN(c2ccc(Cl)cc2[N+](=O)[O-])CCN1S(C)(=O)=O (stereo unspecified)	9.7	-5.1	4.1	5.7	-2.9	8.6
Cc1cc2oc3cc(NCCC4CCCN4C)ccc3c(=O)c2cc1C (stereo unspecified)	8.9	2.7	83.2*	-17.0	-15.7	-259.7
Cc1c(Cl)cccc1N/C(SCC(=O)N1CCCCCC1)=C(/C#N)c1nc2ccccc2s1	46.5	0.2	45.0	53.6*	-64.7*	36.1
Cc1cc(Br)c(OCc2ccc(C(=O)N/N=C/c3ccc[nH]3)cc2)c(Br)c1	/	-4.6	99.6*	71.1*	-84.7*	7.6
CCOC(=O)C1=C(COC(=O)c2ccc([N+](=O)[O-])s2)NC(=O)NC1C (stereo unspecified)	62.1*	3.1	-6.8	3.3	15.9	-10.2
O=C1NC(=O)c2cc(Br)cc3cccc1c23	-4.5	-2.0	-22.2	-126.6	11.1	3.9
Cc1cc(C)cc(OCCCCn2cncn2)c1	3.2	0.3	14.2	0.3	1.2	19.8
Nc1ccc(Oc2cccc(Oc3ccc(N)cc3)c2)cc1	81.1*	9.2	29.6	-12.0	8.6	90.0*
COC(=O)c1c(NC(=O)c2ccc(OC(C)C)cc2)sc2c1CC(C)(C)NC2(C)C	7.1	4.5	98.5*	22.4	-13.7	-7.5
COC(=O)c1ccc(C(=O)OC)c(NC(=O)CN(C)Cc2ccccc2)c1	-3.5	-2.4	30.0	2.0	0.5	13.6
O=C(CCc1ccccc1)NC1(Cc2ccccc2)CCN(CCc2cccs2)C1=O (stereo unspecified)	2.4	-3.4	11.4	-3.6	4.8	5.8
O=C1/C(=C/c2ccc([N+](=O)[O-])cc2)C=C(c2ccccc2)N1c1ccc(O)cc1	68.2*	-3.0	15.4	28.2	-20.3	-21.1
CCCC(=O)N1CCC1(C)C(=O)Nc1cc(OC)c(OC)c(OC)c1 (stereo unspecified)	/	-6.9	12.1	1.5	-3.0	11.5
CSc1ccc(-c2nc(CN3CCCCC3c3cccnc3)c(C)o2)cc1 (stereo unspecified)	-3.6	-2.4	6.5	-4.8	3.2	-26.0
CCN(CC)CCNc1ncnc2c1sc1nc(N3CCOCC3)c3c(c12)CCCC3	76.9*	12.3	100.5*	11.5	-19.4	7.9
O=C(CCS(=O)(=O)c1ccccc1)Nc1nc2ccc(F)cc2s1	14.1	-7.4	61.2*	46.3	-25.5	-42.2
C=CCN(C(=O)CSc1nc2ccsc2c(=O)n1Cc1ccc(C(=O)O)cc1)c1ccccc1	/	-0.5	8.8	4.4	3.8	10.6
Cc1ccc(C(=O)NC(=S)c2c(C)cc3ccccn23)cc1	/	-8.0	-175.0	28.6	-17.8	-153.4
Cc1ccc(CSc2nc3ccncc3[nH]2)cc1	-0.5	7.0	-33.6	-0.4	-69.6*	-19.0
SMILES	MITF TRPM1 inh	ABHD5 PLIN5 PPI	Peg3 promoter	CF NFkB block	KKLEB tox	HIF-2a inh
O=C(Oc1c(CN2CCOCC2)cc(Cl)c2cccnc12)c1ccccc1F	68.5*	1.5	22.5	-6.6	-4.9	3.1
CCOc1ccc(NC(=O)C(=O)NCCN2CCN(C(=O)c3ccc(C)cc3)CC2)cc1	19.7	1.7	12.0	6.2	-8.1	0.1
CCCCCCSc1cc(-c2nc3cc(C)ccn3c2NCCCC)ccc1OC	3.7	-12.9	39.5	0.8	13.4	-8.7
Cc1ccc(C(=O)/C=C\C(=O)c2ccc(C)cc2)cc1	-4.7	18.5	8.3	16.2	-24.0	-75.0
Cc1ccc(COc2cccc(/C=N/NC(=O)c3nnn(-c4nonc4N)c3C)c2)cc1	4.2	3.6	77.2*	58.7*	-50.0	-132.2
O=P(COCCCCCOCP(=O)(c1ccccc1)c1ccccc1)(c1ccccc1)c1ccccc1	5.8	1.5	21.9	-9.9	4.5	-1.8
CCOc1ccc(-n2c(-c3ccc(OC)cc3)c[n+]3c2CCCCC3)cc1	77.3*	3.3	9.6	5.0	-6.5	16.6
O=C(C[C@H]1C/C=C\CC[C@@H](Cc2ccc(F)cc2)C(=O)O[C@H](c2ccccc2)CNC1=O)N[C@H](CO)Cc1ccccc1	3.2	-4.4	81.4*	11.3	-41.3	4.4
O=C(Nc1ccc2nc(-c3ccco3)c(-c3ccco3)nc2c1)NC1CC1	-45.7	25.7*	-43.0	4.2	-9.9	-47.7
COc1cccc(NC(=O)N2CCC(n3nnc4ccccc43)CC2)c1	-13.3	0.7	13.1	-5.1	1.3	7.4
O=C(CSc1nc2ccccc2c(=O)n1CCCN1CCOCC1)Nc1ccc(F)c(Cl)c1	-12.2	9.5	18.3	-0.5	-4.7	-11.7
CN(C)CCCN(C(=O)COc1ccc(Cl)cc1)c1nc2cc3c(cc2s1)OCO3	19.3	23.1*	64.4*	-14.1	-11.1	-0.3
O=C(c1ccc(N2CCCCC2)c([N+](=O)[O-])c1)N1CCOCC1	6.2	0.3	-11.1	9.2	-0.1	-8.7
COc1ccc(/C=C/C(=O)Oc2ccc(C)c(C)c2)cc1OC	-10.0	-8.1	-30.0	-5.6	9.4	-14.0
COc1cc([N+](=O)[O-])ccc1NC(=O)NNC(=O)c1sccc1C	-12.2	2.4	-29.7	12.5	-0.1	-24.1
Cc1nc(N2CCN(c3ccccn3)CC2)c2c(C)c(C(=O)N3CCN(c4ccccc4F)CC3)sc2n1	6.0	2.6	72.0*	11.5	-17.3	12.3
Cc1cc(C)cc(OCC(=O)Nc2cccc(-c3nnc(-c4ccco4)o3)c2)c1	-14.1	-8.8	58.2*	-43.6	-9.8	-101.9
N#C/C(N=Nc1ccccc1O)=N\Nc1ccccc1O	69.1*	22.0	66.6*	-46.3	0.6	-70.7

High-throughput results: PubChem BioAssay, several laboratories
